The record followed here is PubChem BioAssay AID488984 (The Scripps Research Institute Molecular Screening Center, 2010).

A number with no mark means an inactive call. Active and inactive are the calls of the source. No stated cut-off is given here; in the data, active means inhibition above about 55%; inactive means the rest.

In the test the test system is SARS coronavirus 3C-like protease (3CLpro, nsp5). The test can be described thus: blockers of SARS 3CLpro activity – biochemical, fluorescence, set 2, late-stage follow-up (AID 488984). As to conditions: recombinant 3CLpro, fluorogenic peptide cleavage; at 100 µM; active compounds read high.
Consider `CC(C)C(=O)Nc1ccc(N(C(=O)Cn2cnc3ccccc32)C(C(=O)NC(C)(C)C)c2ccsc2)cc1` (configuration not stated), for which the inhibition was 59.8% (active).

As to `CC(C)c1ccc(N(C(=O)Cc2cccnc2)C(C(=O)NC(C)(C)C)c2cccnc2)cc1` (configuration not stated), the inhibition is 2.83%.

As to `CC(C)(C)NC(=O)C(c1ccsc1)N(C(=O)Cc1c[nH]c2ccccc12)C1CC1` (configuration not stated), the inhibition was 48.4%.

As for `CC(C)(C)NC(=O)C(c1ccsc1)N(C(=O)Cc1c[nH]c2ccccc12)c1ccc(C(C)(C)C)cc1` (configuration not stated), the inhibition was 26.3%.

Turning to `CC(=O)Nc1ccc(N(C(=O)Cn2c(C)nc3ccccc32)C(C(=O)NC(C)(C)C)c2ccsc2)cc1` (configuration not stated), the inhibition was 2.27%.

`CC(C)(C)NC(=O)C(c1ccsc1)N(C(=O)c1ccc(C#N)cc1)c1ccc(OCF)cc1` (configuration not stated): the inhibition is 17.8%.

In the case of `CC(C)(C)NC(=O)C(c1ccsc1)N(C(=O)Cn1nnc2ccccc21)c1ccc(N)cc1` (configuration not stated), the inhibition was 74.8% (active).

With `Cc1nccn1CC(=O)N(c1ccc(C(C)(C)C)cc1)C(C(=O)NC(C)(C)C)c1ccsc1` (configuration not stated), the inhibition was 0.41%.

Turning to `CC(C)(C)NC(=O)C(c1cccnc1)N(C(=O)c1cccc2c1CCCC2)c1ccc(OCF)cc1` (configuration not stated), the inhibition was 16%.

Regarding `CC(C)(C)NC(=O)C(c1ccsc1)N(C(=O)c1cccc2c1CCCC2)c1ccc(F)cc1` (configuration not stated), the inhibition was 14.4%.

`CC(C)(C)NC(=O)C(c1cccnc1)N(C(=O)c1ccc(C#N)cc1)c1ccc(C(C)(C)C)cc1` (configuration not stated): the inhibition is -0.02%.

Turning to `CC(C)(C)NC(=O)C(c1cccnc1)N(C(=O)Cc1cccc2ccccc12)c1ccc(F)cc1` (configuration not stated), the inhibition is -7.86%.

For the molecule `CC(C)(C)NC(=O)C(c1cccnc1)N(C(=O)Cc1c[nH]c2ccccc12)C1CC1` (configuration not stated), the inhibition is 8.97%.

For the molecule `CC(C)(C)NC(=O)C(c1ccsc1)N(C(=O)Cn1nnc2ccccc21)c1ccc(C(C)(C)C)cc1` (configuration not stated), the inhibition is 2.8%.

On to `CC(=O)Nc1ccc(N(C(=O)Cn2cnc3ccccc32)C(C(=O)NC(C)(C)C)c2ccsc2)cc1` (configuration not stated), for which the inhibition was 2.63%.

With `CC(C)(C)NC(=O)C(c1ccsc1)N(C(=O)c1n[nH]c2ccccc12)C1CC1` (configuration not stated), the inhibition was 13%.

Regarding `CC(C)(C)NC(=O)C(c1cccnc1)N(C(=O)c1cccc2c1CCCC2)c1ccc(C(C)(C)C)cc1` (configuration not stated), the inhibition was 12.7%.

Regarding `CC(C)(C)NC(=O)C(c1ccsc1)N(C(=O)c1n[nH]c2ccccc12)c1ccc(OC(F)F)cc1` (configuration not stated), the inhibition is 14.3%.

On to `Cc1nc2ccccc2n1CC(=O)N(c1ccc(C(C)(C)C)cc1)C(C(=O)NC(C)(C)C)c1ccsc1` (configuration not stated), for which the inhibition was 2.02%.

As for `CC(C)(C)NC(=O)C(c1ccsc1)N(C(=O)c1cccc2c1CCCC2)c1ccc(OCF)cc1` (configuration not stated), the inhibition was 12.6%.

In the case of `CC(C)(C)NC(=O)C(c1ccsc1)N(C(=O)c1cccc2c1CCCC2)c1ccc(C(C)(C)C)cc1` (configuration not stated), the inhibition was 12.9%.

Take `CC(C)(C)NC(=O)C(c1ccsc1)N(C(=O)Cn1cnc2ccccc21)c1ccc(N)cc1` (configuration not stated): the inhibition is 12.6%.

As usually defined, the inhibition is the drop in the measured response relative to a control, in per cent.
